Experimental data from PubChem BioAssay (NCATS).
Results filed as inconclusive are left out. The source made the active and inactive calls. Unless noted, the call rests on the fitted dose curve; in most records, active means well fitted inhibition curve with a large enough effect; inconclusive means small, poorly fitted or top-dose-only effect; inactive means no such curve, though single readings can be large or run the other way.

assay: High-throughput drug toxicity screening in the BPDCN cell line Cal-1 (AID 1224825; call rule not given here); settings: Cal-1 BPDCN cell viability, qHTS; at 45.8 µM (top of the series) unless noted
Summary of the method: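 Cal-1 cells, 500 per well in phenol-red-free RPMI with 10% FBS, exposed to compounds for 48 hours at 37C, 5% CO2. Viability read by CellTiter-Glo luminescence; percent activity normalized to DMSO (100%) and 9.2 uM bortezomib final (0%).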

| SMILES | viability (% of control) |
| --- | --- |
| O=C(O)c1ccc(Nc2ncc3c(n2)-c2ccc(Cl)cc2C(c2c(F)cccc2F)=NC3)cc1 | 18.2% |
| Cc1ccc2nc(NCCN)c3ncc(C)n3c2c1 | 3.39% |
| O=C(O)C=Cc1ccc(Cn2ccnc2)cc1 | 124% |
| CC(=O)N1CCN(c2ccc(OCc3nn(C)c(C)c3-c3cccc4c(CCCOc5cccc6ccccc56)c(C(=O)O)n(Cc5cccnc5)c34)cc2)CC1 | 2.28% |
| NC1=N[C@H]2[C@H](CS[C@H]2CCCCC(=O)O)N1 | 126% [at 23.2 µM] |
| OCc1ccccc1O[C@@H]1O[C@H](CO)[C@H](O)[C@H](O)[C@H]1O | 108% |
| OCCN1C[C@H](O)[C@@H](O)[C@H](O)[C@@H]1CO | 103% |
| COC(=O)[C@@H]1CC2=CC(=O)CC[C@]2(C)[C@@]23O[C@@H]2C[C@@]2(C)[C@H](CC[C@@]24CCC(=O)O4)[C@@H]13 | 108% |
| CN[C@H](CC(C)C)C(=O)N[C@H]1C(=O)N[C@@H](CC(N)=O)C(=O)N[C@@H]2C(=O)N[C@H]3C(=O)N[C@H](C(=O)N[C@H](C(=O)O)c4cc(O)cc(O)c4-c4cc3ccc4O)[C@H](O)c3ccc(c(Cl)c3)Oc3cc2cc(c3O[C@@H]2O[C@H](CO)[C@@H](O)[C@H](O)[C@@H]2O[C@H]2C[C@](C)(N)[C@H](O)[C@H](C)O2)Oc2ccc(cc2Cl)[C@H]1O | 93.1% |
| Cc1cn([C@@H]2O[C@H](CO)[C@@H](O)[C@H]2F)c(=O)[nH]c1=O | 72.5% |
| Cc1ccccc1C(=O)Nc1ccc(C(=O)N2CCCC(O)c3cc(Cl)ccc32)c(C)c1 (stereo not given) | 104% |
| CNC(=O)Nc1ccc(-c2nc(N3CC4CCC(C3)O4)c3cnn(C4CCC5(CC4)OCCO5)c3n2)cc1 | 8.62% |
| CN[C@H]1[C@@H](O)[C@@H]2O[C@@H]3O[C@H](C)CC(=O)[C@]3(O)O[C@@H]2[C@@H](NC)[C@H]1O | 5.36% |
| O=c1[nH]c(=O)n([C@H]2C[C@@H](O)[C@@H](CO)O2)cc1C=CBr | 115% |
| C=Cc1c(C)c2cc3nc(cc4[nH]c(cc5nc(cc1[nH]2)C(C)=C5CCC(=O)O)c(CCC(=O)OC)c4C)[C@@]1(C)C3=CC=C(C(=O)OC)[C@H]1C(=O)OC | 3.29% |
| CC(C)(O)CC[C@@H](O)[C@](C)(O)[C@H]1CC[C@@]2(O)C3=CC(=O)[C@@H]4C[C@@H](O)[C@@H](O)C[C@]4(C)[C@@H]3CC[C@]12C | 104% |
| CCCCC(=O)O[C@]1(C(=O)CO)[C@@H](C)C[C@H]2[C@@H]3CCC4=CC(=O)C=C[C@]4(C)[C@@]3(F)[C@@H](O)C[C@@]21C | 51.8% |
| CC(=O)C1=C(O)C=C2Oc3c(C(C)=O)c(O)c(C)c(O)c3C2(C)C1=O (stereo not given) | 103% |
| C=CC(=O)N1CCc2ccc(-n3c(=O)ccc4cnc5ccc(-c6cnn(C)c6)cc5c43)cc21 | 2.44% |
| CC(Cc1ccc(O)c(O)c1)(NN)C(=O)O (stereo not given) | 91.3% |
| CCNC(=O)Nc1ccc(-c2nc3c(c(N4CCOC[C@H]4C)n2)CCN(C2COC2)C3)cc1 | 19.9% |
| CC1(C)O[C@@H]2C[C@H]3[C@@H]4CCC5=CC(=O)C=C[C@]5(C)[C@@H]4[C@@H](O)C[C@]3(C)[C@]2(C(=O)CO)O1 | 46.1% |
| O=C(Nc1ccc(Oc2ccnc3[nH]ccc23)c(F)c1)c1cccn(-c2ccc(F)cc2)c1=O | 87.2% |
| C[C@@H]1[C@H](C)CC[C@]2(C(=O)O)CC[C@]3(C)C(=CC[C@@H]4[C@@]5(C)C[C@@H](O)[C@H](O)[C@@](C)(CO)[C@H]5CC[C@]43C)[C@@H]12 | 122% |
| CCCCCCCCCCCCc1ccc(S(=O)(=O)Nc2nncs2)cc1 | 105% |
| CON=C(C(=O)N[C@@H]1C(=O)N2C(C(=O)O)=C(CSC(=O)c3ccco3)CS[C@H]12)c1csc(N)n1 | 8.07% |

assay: qHTS assay for measurement of the activity of small molecule inhibitors on Zika virus induced Caspase-3 activity in human iPSC derived neural progenitor cells (hNPCs) (AID 1224857); settings: hNPCs ZIKV-induced caspase-3/7, Caspase-Glo luminescence, 6 h; series mostly up to 45.7 µM; activity change, negative = inhibition: at the top concentration; further: nearly all actives have a fitted effect of over 65% in size; further: potency means the concentration at half of the fitted maximal effect; on activity change, negative = inhibition: % of control where 0% means no effect
Summary of the method: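 Quantitative HTS format: human iPSC neural progenitors, 1 h compound pretreatment, ZIKV 2 FFU/cell for 6 h at 37 C. Percent inhibition derived from luminescent caspase-3/7 signal between uninfected and infected controls.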

| SMILES | activity change, negative = inhibition | Potency |
| --- | --- | --- |
| CON=C(C(=O)N[C@@H]1C(=O)N2C(C(=O)O)=C(Cn3ccc(=N)n3CCO)CS[C@H]12)c1csc(N)n1 | 4.43% (inactive) | – |
| CCc1cc(C(C)=NOCc2ccc(C3CCCCC3)c(C(F)(F)F)c2)ccc1CN1CC(C(=O)O)C1 | 33.9% (inactive) | – |
| COc1ccc([C@@H]2CNC(=O)C2)cc1OC1CCCC1 | 36.6% (inactive) | – |
| N#CC(=Cc1ccc(O)c(O)c1)C(=O)NCc1ccccc1 | 80.1% (inactive) | – |
| CC(=O)O[C@]1(C(C)=O)CC[C@H]2[C@@H]3C=C(C)C4=CC(=O)CC[C@]4(C)[C@@H]3CC[C@@]21C | 96.6% (inactive) | – |
| C=CC[C@@H]1C=C(C)C[C@H](C)C[C@H](OC)[C@H]2O[C@@](O)(C(=O)C(=O)N3CCCC[C@H]3C(=O)O[C@H](C(C)=C[C@@H]3CC[C@H](O)[C@H](OC)C3)[C@@H](C)[C@@H](O)CC1=O)[C@@H](C)C[C@@H]2OC | 8.62% (inactive) | – |
| N#CC(=C(N)Sc1ccc(N)cc1)c1ccccc1C(F)(F)F | 3.85% (inactive) | – |
| COc1cc(C)c(Sc2cnc(NC(=O)c3ccc(CNC(C)C(C)(C)C)cc3)s2)cc1C(=O)N1CCN(C(C)=O)CC1 (stereo not given) | 233% (inactive) | – |
| COc1ccc(Nc2cc(-c3cnc(N)nc3)nc(N3CCOCC3)n2)cn1 | 34.5% (inactive) | – |
| C[N+]1(C)[C@@H]2C[C@@H](OC(=O)C(O)(c3cccs3)c3cccs3)C[C@H]1[C@@H]1O[C@@H]12 | 13.9% (inactive) | – |
| CC(=O)N[C@H]1[C@@H]([C@H](O)[C@H](O)CO)OC(C(=O)O)=C[C@@H]1N=C(N)N | -2.31% (inactive) | – |
| C=C1C[C@@]2(O)O[C@@]3(C[C@H]2C(C)C)[C@H](C)CC[C@H]13 | 13.9% (inactive) | – |
| CS(=O)(=O)N1CCc2c(-c3cnc(N)nc3)nc(N3CCOCC3)nc21 | 83.4% (inactive) | – |
| O=C(O)c1ccc(Nc2ncc3c(n2)-c2ccc(Cl)cc2C(c2c(F)cccc2F)=NC3)cc1 | 119% (inactive) | – |
| Cc1ccc2nc(NCCN)c3ncc(C)n3c2c1 | 175% (inactive) | – |
| O=C(O)C=Cc1ccc(Cn2ccnc2)cc1 | -1.47% (inactive) | – |
| CC(=O)N1CCN(c2ccc(OCc3nn(C)c(C)c3-c3cccc4c(CCCOc5cccc6ccccc56)c(C(=O)O)n(Cc5cccnc5)c34)cc2)CC1 | 42.5% (inactive) | – |
| NC1=N[C@H]2[C@H](CS[C@H]2CCCCC(=O)O)N1 | 31.5% [at 20.5 µM] (inactive) | – |
| OCc1ccccc1O[C@@H]1O[C@H](CO)[C@H](O)[C@H](O)[C@H]1O | -2.81% (inactive) | – |
| OCCN1C[C@H](O)[C@@H](O)[C@H](O)[C@@H]1CO | 5.67% (inactive) | – |

| SMILES | activity change, negative = inhibition | Potency |
| --- | --- | --- |
| COC(=O)[C@@H]1CC2=CC(=O)CC[C@]2(C)[C@@]23O[C@@H]2C[C@@]2(C)[C@H](CC[C@@]24CCC(=O)O4)[C@@H]13 | 12% (inactive) | – |
| CN[C@H](CC(C)C)C(=O)N[C@H]1C(=O)N[C@@H](CC(N)=O)C(=O)N[C@@H]2C(=O)N[C@H]3C(=O)N[C@H](C(=O)N[C@H](C(=O)O)c4cc(O)cc(O)c4-c4cc3ccc4O)[C@H](O)c3ccc(c(Cl)c3)Oc3cc2cc(c3O[C@@H]2O[C@H](CO)[C@@H](O)[C@H](O)[C@@H]2O[C@H]2C[C@](C)(N)[C@H](O)[C@H](C)O2)Oc2ccc(cc2Cl)[C@H]1O | 10.8% (inactive) | – |
| Cc1cn([C@@H]2O[C@H](CO)[C@@H](O)[C@H]2F)c(=O)[nH]c1=O | 42.2% (inactive) | – |
| Cc1ccccc1C(=O)Nc1ccc(C(=O)N2CCCC(O)c3cc(Cl)ccc32)c(C)c1 (stereo not given) | 16.4% (inactive) | – |
| CNC(=O)Nc1ccc(-c2nc(N3CC4CCC(C3)O4)c3cnn(C4CCC5(CC4)OCCO5)c3n2)cc1 | 12.3% (inactive) | – |
| CN[C@H]1[C@@H](O)[C@@H]2O[C@@H]3O[C@H](C)CC(=O)[C@]3(O)O[C@@H]2[C@@H](NC)[C@H]1O | – | 16.6 µM (active) |
| O=c1[nH]c(=O)n([C@H]2C[C@@H](O)[C@@H](CO)O2)cc1C=CBr | -20.1% (inactive) | – |
| C=Cc1c(C)c2cc3nc(cc4[nH]c(cc5nc(cc1[nH]2)C(C)=C5CCC(=O)O)c(CCC(=O)OC)c4C)[C@@]1(C)C3=CC=C(C(=O)OC)[C@H]1C(=O)OC | 35.3% (inactive) | – |
| CC(C)(O)CC[C@@H](O)[C@](C)(O)[C@H]1CC[C@@]2(O)C3=CC(=O)[C@@H]4C[C@@H](O)[C@@H](O)C[C@]4(C)[C@@H]3CC[C@]12C | 0.396% (inactive) | – |
| CCCCC(=O)O[C@]1(C(=O)CO)[C@@H](C)C[C@H]2[C@@H]3CCC4=CC(=O)C=C[C@]4(C)[C@@]3(F)[C@@H](O)C[C@@]21C | 18.2% (inactive) | – |
| CC(=O)C1=C(O)C=C2Oc3c(C(C)=O)c(O)c(C)c(O)c3C2(C)C1=O (stereo not given) | -13.9% (inactive) | – |
| C=CC(=O)N1CCc2ccc(-n3c(=O)ccc4cnc5ccc(-c6cnn(C)c6)cc5c43)cc21 | -8.44% (inactive) | – |
| CC(Cc1ccc(O)c(O)c1)(NN)C(=O)O (stereo not given) | -4.02% (inactive) | – |
| CCNC(=O)Nc1ccc(-c2nc3c(c(N4CCOC[C@H]4C)n2)CCN(C2COC2)C3)cc1 | 10.2% (inactive) | – |
| CC1(C)O[C@@H]2C[C@H]3[C@@H]4CCC5=CC(=O)C=C[C@]5(C)[C@@H]4[C@@H](O)C[C@]3(C)[C@]2(C(=O)CO)O1 | 3.9% (inactive) | – |
| O=C(Nc1ccc(Oc2ccnc3[nH]ccc23)c(F)c1)c1cccn(-c2ccc(F)cc2)c1=O | 8.06% (inactive) | – |
| C[C@@H]1[C@H](C)CC[C@]2(C(=O)O)CC[C@]3(C)C(=CC[C@@H]4[C@@]5(C)C[C@@H](O)[C@H](O)[C@@](C)(CO)[C@H]5CC[C@]43C)[C@@H]12 | 105% (inactive) | – |
| CCCCCCCCCCCCc1ccc(S(=O)(=O)Nc2nncs2)cc1 | -10.5% (inactive) | – |
| CON=C(C(=O)N[C@@H]1C(=O)N2C(C(=O)O)=C(CSC(=O)c3ccco3)CS[C@H]12)c1csc(N)n1 | -13.6% (inactive) | – |
